Assay outcomes (PubChem BioAssay)
NFkB transloc pot: enhances IL-1B driven NFkB nuclear translocation; HUVEC IL-1B NFkB p65 nuclear translocation imaging; activation, % at 2 µM; 0.3% of 94,000 active;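 active = activation above 40%, about the mean plus 3 SD, also judged a hit on visual image review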;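 note: percent activation is computed from the nuclear over cytoplasmic p65 intensity ratio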
IL1B cytotox: toxic to HUVEC cells under IL-1B stimulation | cell count reduction, % at 2 µM | HUVEC cell count loss, Hoechst imaging, IL-1B stimulated | AID 845 | 0.41% of 94,000 active;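 active = cell count reduction more than 3 SD above the screen-wide mean, cut at about 70% in these data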
sEH inh: blocks human soluble epoxide hydrolase activity; P34913; recombinant human sEH enzymatic activity assay; inhibition, % at 2 µM; 0.34% of 91,000 active; in the data active = inhibition above about 80%
Target sequence (P34913 whole entry, looked up): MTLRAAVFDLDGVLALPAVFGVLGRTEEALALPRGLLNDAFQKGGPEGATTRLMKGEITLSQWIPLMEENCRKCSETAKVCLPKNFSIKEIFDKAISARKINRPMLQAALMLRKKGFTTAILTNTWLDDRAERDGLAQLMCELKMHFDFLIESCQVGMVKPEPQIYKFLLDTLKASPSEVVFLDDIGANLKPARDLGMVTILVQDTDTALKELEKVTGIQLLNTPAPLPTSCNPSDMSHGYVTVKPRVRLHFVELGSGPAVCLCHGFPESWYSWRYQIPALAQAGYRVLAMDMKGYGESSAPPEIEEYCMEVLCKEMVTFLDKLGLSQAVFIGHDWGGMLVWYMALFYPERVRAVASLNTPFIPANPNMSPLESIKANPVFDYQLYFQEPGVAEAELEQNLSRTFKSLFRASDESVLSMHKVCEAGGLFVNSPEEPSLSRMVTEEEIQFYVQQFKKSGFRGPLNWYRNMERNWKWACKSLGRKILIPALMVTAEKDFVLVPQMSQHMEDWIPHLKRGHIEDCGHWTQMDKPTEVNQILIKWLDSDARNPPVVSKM
sEH act: soluble epoxide hydrolase (human) activation | 0.04% of 91,000 active | P34913 | activation, % at 2 µM | purified human sEH enzymatic activity, activator screen; in the data active = activation above about 37%
IL1B NFkB inh: blocks IL-1B driven NFkB nuclear translocation in HUVEC cells; HUVEC IL-1B NFkB p65 nuclear translocation imaging; inhibition, % at 2 µM; 0.43% of 94,000 active;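 active = inhibition above about 30% together with a positive call from visual inspection of the well image, limit read from the data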;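 note: nuclear over cytoplasmic p65 intensity ratio measured by imaging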
Each line names hits and unclear results; the compound was inactive in the other large screens. Most compounds without a hit are left out; they make up all but 1.2% or so of the library.

Cc1ccc2c(C(=O)CN3CCN(C4CCCCC4)CC3)c(C)[nH]c2c1	IL1B cytotox 91.9
CCN(CC)CCN1C(=O)C(O)=C(C(=O)c2ccco2)C1c1ccccn1 (stereo not drawn)	none
CCCCNC(=O)C1CCN(C/C(C)=C/c2ccccc2)CC1	none
COC(=O)c1c(-c2ccccc2)csc1NC(=O)CSc1ncnc2sc(C)c(C)c12	IL1B cytotox 89.1
COC(=O)C(NC(=O)c1ccccc1)(Nc1cc(C)cc(C)n1)C(F)(F)F (stereo not drawn)	none
Cn1c(SCc2ccc(Cl)cc2Cl)nc(C(F)(F)F)cc1=O	NFkB transloc pot 43.7
O=C(c1ccco1)N1CCN(c2ncnc3c2nnn3Cc2ccccc2Cl)CC1	none
Cc1nn2c(N3CCN(C(=O)c4ccco4)CC3)cc(C(C)(C)C)nc2c1-c1ccccc1	none
O=C(NCCSCc1ccco1)Nc1cccc(Cl)c1	sEH inh 80.5
O=C(NC1CCCCCCC1)C1CCN(S(=O)(=O)N2CCC3(CC2)OCCO3)CC1	sEH inh 87.9
CSC(=O)CC(=O)NC(=O)c1ccccc1	IL1B cytotox 89
C=CCn1c(Br)nc2c1c(=O)n(C)c(=O)n2C	NFkB transloc pot 49.4
CCCCCOC(=O)Nc1nnc(CCCCC)s1	IL1B cytotox 90.2
Cc1ccc2c(c1)N(CC(=O)Nc1ccc3c(c1)OCCO3)C(=O)CO2	IL1B cytotox 91, IL1B NFkB inh 99
C/C(=C\c1ccccc1)CN1CCC(C(=O)N2CCC(C)CC2)CC1	NFkB transloc pot 46.0
Cc1ccc(C)c2[nH]c(=O)c(CCNC(=O)c3ccc(S(=O)(=O)N(C)C)cc3)cc12	none
CCc1ccc(-c2nc(CN3CCC(C(=O)NCCN(CC)c4ccccc4)CC3)c(C)o2)cc1	none
CCOCCc1nnc(NC(=O)COC)s1	IL1B cytotox 84.4
CCN(CC)CCCn1c(=S)[nH]c2ccc(Cl)cc2c1=O	none
CCCCn1nnnc1NCc1cccc(OC)c1OC	NFkB transloc pot 114
Cc1noc(C)c1COc1cccc(C(=O)NCc2ccccc2Cl)c1	sEH inh 86.2
Cc1c(C)[n+](=O)c2c(n1[O-])CCCCC2	none
COc1ccccc1C1CC(c2cccs2)=Nc2ccccc2S1 (stereo not drawn)	none
COc1ccccc1C1CN(c2ccc(F)cc2F)N=C1c1cccs1 (stereo not drawn)	sEH act 37.6
O=C(c1ccco1)N1CCN(c2nc(C(F)(F)F)nc3c2nnn3Cc2ccccc2)CC1	NFkB transloc pot 40.7
CC1CCc2c(sc(NC(=O)CSc3ncnc4c3cnn4-c3ccccc3Cl)c2C#N)C1 (stereo not drawn)	none
COC(=O)Nc1nnc(CCc2ccccc2)s1	none
CCCCCC(=O)Nc1ccc2oc(-c3cncc(Br)c3)nc2c1	sEH inh 82
O=C(CC1NCCNC1=O)Nc1ccc2c(c1)OCO2 (stereo not drawn)	none
CNC(=O)CSc1nnc(-c2cc3c(C)nn(-c4ccccc4)c3s2)n1C	none
C=CCn1c(SCC(=O)c2ccc(OC)cc2)nnc1C(C)NC(=O)c1cccs1 (stereo not drawn)	IL1B cytotox 94, IL1B NFkB inh 49
COc1ccccc1CNC(=O)c1ccccc1N	none
COc1cc(C)c(C(C)C)cc1S(=O)(=O)NCCCn1ccnc1	none
COc1ccc(CCN2C(=O)C3C4CC(C5C(C(=O)N/N=C\c6ccc(Cl)cc6)=NOC45)C3C2=O)cc1OC (stereo not drawn)	sEH inh 94.1 (no result: NFkB transloc pot, IL1B cytotox, IL1B NFkB inh)
CCOC(=O)NC(NC(=O)OCC)C(=O)c1ccc(F)cc1	none
CCc1nnc(-n2nc(C)cc2-c2ccccc2)n1N	IL1B cytotox 94.9, IL1B NFkB inh 97.5
CC(=O)OC1c2ccccc2C(=O)N1Cc1ccccc1Cl (stereo not drawn)	none
COc1ccc2nc(C)c3cc(C)oc3c2c1	IL1B cytotox 87.1
CCCOc1cccc(C2C(C(=O)c3ccco3)=C(O)C(=O)N2CCN(CC)CC)c1 (stereo not drawn)	NFkB transloc pot 48.6 (no result: sEH inh, sEH act)
CCN(CCNC(=O)C1CCN(Cc2nc(-c3ccc(Cl)cc3)oc2C)CC1)c1ccccc1	sEH inh 84
CCOC(=O)c1c(NC(=O)CSc2nnc(-c3ccncc3)n2Cc2ccco2)sc(C)c1C	none
CCN(CCNC(=O)C1CCCN(Cc2nc(-c3ccc(OC)cc3)oc2C)C1)c1ccccc1 (stereo not drawn)	none
COC(=O)c1ccc(OC(=O)c2ccc(OC)c(OC)c2)c(OC)c1	sEH act 37.5
O=C(CSc1nnc(Cn2nnc(-c3ccccc3)n2)n1-c1ccccc1)Nc1ccccc1	none
COC(=O)c1cn(NC(=O)c2ccc(OC)c(OC)c2)c(=O)c2ccccc12	IL1B NFkB inh 39.0
Cc1cc(C)n(-c2c(F)c(F)c(CO)c(F)c2F)n1	none
CCC1=NNc2cccc3c(OC)ccc1c23	NFkB transloc pot 40
CC1CCN(S(=O)(=O)c2ccc3[nH]c(=O)c(=O)[nH]c3c2)CC1	none
Cc1ccc(S(=O)(=O)N(C)c2cc(S(=O)(=O)N3CCC(C)CC3)c(C)cc2C)cc1	IL1B cytotox 93.7
O=C(Nc1ccc2snnc2c1)Nc1cccc2ccccc12	IL1B cytotox 87.4
COc1ccccc1NC(=O)C(CCS(C)(=O)=O)N1C(=O)c2ccccc2C1=O (stereo not drawn)	NFkB transloc pot 42.4
O=C(COC(=O)Cc1ccc(S(=O)(=O)N2CCOCC2)s1)NCc1ccc(Cl)cc1	none
O=C(C1CCC(=O)N1Cc1ccccc1Cl)N1CCN(c2cccc(Cl)c2)CC1 (stereo not drawn)	none
CCCCC(CC)C(=O)NCc1ccccc1OC (stereo not drawn)	NFkB transloc pot 101.3
O=C(NCc1ccc(Cl)cc1)c1ccccc1Oc1ccccc1	none
O=S(=O)(NCCCN1CCN(c2ccccc2F)CC1)c1cccc2cccnc12	none
CCCC(C)C(=O)NCc1ccccc1OC (stereo not drawn)	NFkB transloc pot 123.2
O=C(N[C@@H](Cc1ccccc1)C(=O)NC1CCCCC1)c1ccco1	none
COc1ccc(/C=N/NC(=O)CCc2c(C)n[nH]c2C)cc1O	NFkB transloc pot 55.1
CCOc1ccc(N(CC(=O)Nc2cccc(Cl)c2)S(=O)(=O)c2c(C)noc2C)cc1	none
O=C(Nc1c(-c2ccccc2)nc2ccccn12)c1ccco1	IL1B cytotox 93.5
O=C(NCCC1=CCCCC1)c1ccc(F)c(S(=O)(=O)N2CCOCC2)c1	sEH inh 97.4
CCOC(=O)CSc1nnc(N)s1	none
Cc1nn2c(N3CCN(C4CCCC4)CC3)cc(C(C)(C)C)nc2c1-c1ccccc1	IL1B cytotox 81.9
COc1ccc(C(C)=O)c2c(O)cccc12	none
CCn1c(NCc2cccs2)nc2ccccc21	IL1B cytotox 87
Cc1ccc2c(C(=O)CN3CCCCC3CCO)c(C)[nH]c2c1 (stereo not drawn)	none (no result: sEH inh, sEH act)
CNC(=O)c1ccc(-n2nc(C)cc2-c2ccccc2)cc1	none
O=C(Nc1ccc2snnc2c1)N1CCN(c2ccccc2)CC1	none
CCOC(=O)N1CCC(NC(=O)c2cc(C(=O)Nc3ccc(OC)c(OC)c3)ccc2CO)CC1	none
Cc1ccc(CCNC(=O)Cn2cccc2)cc1	IL1B cytotox 88, IL1B NFkB inh 98
CCn1cc(Br)c(C(=O)N(C)Cc2ccccc2)n1	none
CCOC(=O)CNC(=O)CSc1nnc(SCC(=O)NCC(=O)OCC)s1	NFkB transloc pot 54
